Bioassay records as filed in PubChem.
This is a sample that favours compounds with a hit; in the whole collection about 2.9% have one here.
PLC-gamma1 inh: blocks human PLC-gamma1 enzyme activity. inhibition, % at 12.2 µM. P19174. actives 0.84% (n = 370,000). purified PLC-gamma1, fluorogenic substrate, fluorescence; in the data active = inhibition above about 9.5%
proKLK7 act: proKLK7 (human) activation, primary screen; P49862; purified proKLK7, EDANS-DABCYL substrate fluorescence; 100% is mature enzyme control, 0% vehicle; activation, % at 7 µM; actives 0.9% (n = 370,000); AID 652039;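 active = activation above the mean of all tested compounds plus 3 SD, computed per campaign excluding outliers beyond control limits, cut at about 13% in these data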
ADAM17 inh: ADAM17 inhibition, QFRET primary screen | AID 720648 | recombinant ADAM17, EDANS/DABCYL FRET peptide cleavage | inhibition, % at 6.95 µM | actives 0.83% (n = 370,000);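 active = inhibition above the mean of compounds lying between control limits plus 3 SD, set per campaign, cut at about 8.5% in these data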;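 note: 0% = DMSO-only wells as the low control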
Target sequence (P78536 215-824 limits assumed): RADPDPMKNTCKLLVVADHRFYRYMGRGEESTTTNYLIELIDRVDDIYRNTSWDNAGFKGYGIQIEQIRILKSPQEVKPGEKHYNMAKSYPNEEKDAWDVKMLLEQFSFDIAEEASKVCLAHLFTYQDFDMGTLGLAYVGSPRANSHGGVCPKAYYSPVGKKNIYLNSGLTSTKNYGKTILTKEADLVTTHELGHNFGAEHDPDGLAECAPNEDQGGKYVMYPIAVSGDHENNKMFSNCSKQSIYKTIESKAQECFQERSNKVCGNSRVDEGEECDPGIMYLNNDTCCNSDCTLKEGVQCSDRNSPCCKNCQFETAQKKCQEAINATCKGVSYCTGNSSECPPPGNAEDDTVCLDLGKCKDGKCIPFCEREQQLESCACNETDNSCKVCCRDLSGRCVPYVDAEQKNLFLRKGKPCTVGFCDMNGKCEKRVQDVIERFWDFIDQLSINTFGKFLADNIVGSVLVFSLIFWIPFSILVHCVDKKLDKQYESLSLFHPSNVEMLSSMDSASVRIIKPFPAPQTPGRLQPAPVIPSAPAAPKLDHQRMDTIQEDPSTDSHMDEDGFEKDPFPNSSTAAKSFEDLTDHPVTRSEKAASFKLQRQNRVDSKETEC
ADAM10 inh: inhibits human ADAM10. recombinant ADAM10, EDANS/DABCYL FRET peptide cleavage, 3 h. O14672. actives 0.62% (n = 370,000). inhibition, % at 7 µM. AID 720582;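 active = inhibition above a per-campaign cutoff equal to the mean of compounds falling between control-based bounds plus 3 SD, cut at about 20% in these data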;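 note: 0% = DMSO wells while the 100% control is not disclosed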
PLCb3 inh: inhibitors of human phospholipase C beta3; AID 720704; actives 0.18% (n = 370,000); Q01970; inhibition, % at 12.2 µM; Purified PLC-beta3, fluorogenic substrate, fluorescence; in the data active = inhibition above about 11%;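 note: 0% = median of compound wells on plate and 100% = full blocker control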
ADAM10 ctr: ADAM10 inhibition, counter-screen for ADAM17 exosite hits; shares compounds with ADAM17 inh; recombinant ADAM10, EDANS/DABCYL FRET peptide cleavage, 3 h; inhibition, % at 6.95 µM; actives 47% (n = 2,900);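 active = mean inhibition over the triplicate runs exceeds the activity threshold set in the earlier primary screen, cut at about 20% in these data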;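 note: 0% = DMSO wells and 100% = marimastat wells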
ADAM17 confirm: human ADAM17 inhibition, confirmation; shares compounds with ADAM17 inh; recombinant ADAM17, EDANS/DABCYL QFRET peptide cleavage; inhibition, % at 6.95 µM; actives 65% (n = 2,900); AID 743257;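 active = mean inhibition across replicates above the hit cutoff set in the primary screen, cut at about 8.5% in these data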;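 note: 0% = DMSO wells and 100% = marimastat wells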
The depositor's hits bear a star; x = not tested or not shown.

SMILES | PLC-gamma1 inh | proKLK7 act | ADAM17 inh | ADAM10 inh | PLCb3 inh | ADAM10 ctr | ADAM17 confirm
C=CCc1c(C)nc(-c2ccccc2)nc1Nc1ccccc1O | 2 | 0 | 10* | 15 | -1 | 29* | 17*
CCOC(=O)COc1cc(OCC(=O)OCC)c2c3c(c(=O)oc2c1)CCCC3 | -63 | 2 | -127 | -313 | -100 | x | x
C[C@@H](OC(=O)N1CCCCC1)[C@H]1O[C@]2(C)CCCC[C@H]1O2 | 11* | 0 | 9.4* | 9 | 7 | 13 | 9
CN(C)c1cccc(C(=O)NNC(=S)NC2CCCC2)c1 | -26 | 2 | -10 | -25 | -20 | x | x
O=[N+]([O-])c1ccc(NN=Cc2ccccc2O)nc1 | -22 | 0 | 1 | 5 | -30 | x | x
CCc1ccc(CCNC(=O)OC2CC3CC2[C@H]2CCCCN2C3)cc1 (stereo not given in full) | 1 | 0 | 2 | -2 | -2 | x | x
COc1cccc(NC(=O)Nc2c(-c3ccc(F)cc3)nc3ncccn23)c1 | -325 | 2 | -66 | -204 | -397 | x | x
COc1ccc(CNc2oc(COc3ccc(Cl)cc3)nc2C#N)cc1 | -4 | 0 | 11* | 18 | -10 | 31* | 16*
CCC(C(=O)NC1CCCC1)N(Cc1ccco1)C(=O)Cn1nnc(-c2ccc(C)cc2)n1 (stereo not given) | -3 | 0 | -2 | -4 | 2 | x | x
CCOC(=O)[C@]12CCCC=C1N(Cc1ccccc1)C(=O)[C@H](CC(=O)NCC13CC4CC(CC(C4)C1)C3)C2 | 3 | 0 | 0 | -1 | 3 | x | x
CC(C)CCCCCCNC(=S)Nc1ccc(S(=O)(=O)N2CCOCC2)cc1 | 0 | 0 | 9.0* | 16 | 3 | 47* | 23*
CCS(=O)(=O)N1CCN(Cc2ccccc2OC)CC1 | 6 | 0 | 10* | 5 | 6 | -6 | -3
CC(C)(C)OC(=O)N(CC1CCNCC1)C(=O)c1[nH]c(C(F)(F)F)nc1-c1ccccc1 | -1 | 0 | -1 | -3 | 0 | x | x
CCOc1ccccc1NS(=O)(=O)c1ccc(-c2cnc(C3CC3)o2)cc1 | 1 | 0 | 9.9* | 7 | -5 | 0 | 5
COC(=O)CN1C(c2ccc(Cl)cc2)=Nc2ccc(Cl)cc2C1c1ccccc1 (stereo not given) | -10 | 0 | 9.0* | 12 | -20 | 23* | 13*
O=S(=O)(CC1NCc2ccccc21)NCCc1ccccc1 (stereo not given) | -2 | 0 | 1 | 1 | -2 | x | x
Cc1cc(Cl)ccc1OCc1n[nH]c(=S)n1C1CCCCC1 | -1 | 0 | 9.3* | 9 | -4 | 30* | 11*
NS(=O)(=O)c1ccc(NC(=O)/C=C/c2cccs2)cc1 | 6 | 0 | 10* | 15 | -4 | -6 | 3
C[C@H](NC(=O)c1nc[nH]c1C(=O)NCC(=O)OC(C)(C)C)C(=O)OC(C)(C)C | 0 | 0 | -6 | -9 | -1 | x | x
COc1cc(C(=O)NC(=S)NNC(=O)c2cnccn2)cc(OC)c1OC | -4 | -1 | 11* | 9 | -11 | 4 | 3
O=C(NCCCn1ccnc1)c1cc2ccccc2oc1=O | -2 | -1 | -13 | -54 | -9 | x | x
Cc1ccccc1NC(=O)C1CC(=O)N(c2ccc3c4c(cccc24)CC3)C1 (stereo not given) | 0 | 1 | 0 | 5 | 1 | x | x
CCOc1ccc(NS(=O)(=O)c2ccc3c(c2)CCN3C(=O)CCC(=O)O)cc1 | 7 | -1 | 9.8* | 14 | 3 | -3 | 0
O=C(CC1Sc2ccccc2NC1=O)OCC(=O)N1CCc2ccccc21 (stereo not given) | 5 | 0 | 9.2* | -2 | 3 | 8 | 8
